ssDAF12 agonist = S. stercoralis DAF-12 nuclear receptor activators, primary screen, cell-based, luminescence, HEK293, GRIP1 co-expression, lit1-tk-luc. Nuclear hormone receptor DAF-12 (Strongyloides stercoralis). HEK293 ssDAF-12/GRIP1 lit1-tk-luc reporter; % of 3 µM dafachronic acid response. activation, % at 6.8 µM. 370,000 compounds, 1% hits. AID 652126, 2013;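 active = activation above the mean over all tested compounds plus 3 SD, cut at about 0.9% in these data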
hgDAF-12 ag = H. glycines DAF-12 receptor agonists, primary screen, cell-based, luminescence, HEK293, GAL4 fusion, UAS-luciferase; Nuclear hormone receptor DAF-12 (Heterodera glycines), GAL4 fusion; HEK293 GAL4-hgDAF12 UAS-luciferase reporter, agonist luminescence; normalized to butyrate control; activation, % at 6.8 µM; 370,000 compounds, 1.8% hits;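 active = activation above a cutoff set at the mean of all screened compounds plus 3 SD, cut at about 10% in these data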
DAX1 inh-1 = DAX1 (NR0B1) inhibitors, primary screen, cell-based, HEK293, Gal4-DAX1, luciferase luminescence; 340,000 compounds, 0.99% hits; HEK293 Gal4-DAX1 luciferase reporter; inhibition, % at 6.75 µM;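 active = inhibition above the mean over all tested compounds plus 3 SD, cut at about 4.2% in these data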;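 note: inhibition shows as a rise in luminescence from relieved DAX1 repression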
Target sequence (P51843 207-470 limits assumed): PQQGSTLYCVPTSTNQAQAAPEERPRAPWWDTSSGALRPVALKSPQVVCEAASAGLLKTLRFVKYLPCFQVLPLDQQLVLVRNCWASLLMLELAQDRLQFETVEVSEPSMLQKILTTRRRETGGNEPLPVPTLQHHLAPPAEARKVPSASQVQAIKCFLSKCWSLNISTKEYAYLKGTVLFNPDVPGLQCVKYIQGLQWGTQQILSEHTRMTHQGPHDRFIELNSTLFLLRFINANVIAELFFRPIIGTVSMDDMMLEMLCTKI
DAX1 inh-2 = DAX1 (NR0B1) inhibitors on StAR promoter, primary screen, cell-based, luminescence, SF-1 (NR5A1), full-length DAX-1; 370,000 compounds, 1.1% hits; HEK293T StAR-luciferase reporter, SF-1/DAX-1 repression relief; inhibition, % at 6.8 µM;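 active = inhibition above the mean over all tested compounds plus 3 SD, cut at about 3.6% in these data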;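 note: higher inhibition means more luminescence from relief of DAX-1 repression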
hcDAF12 agonist = H. contortus DAF-12 nuclear receptor activators, primary screen, cell-based, luminescence, HEK293, lit1-tk-luc reporter; HEK293 hcDAF-12 lit1-tk-luc reporter; 0% DMSO, 100% Δ7-dafachronic acid; activation, % at 6.8 µM; 370,000 compounds, 1.4% hits; AID 652067, 2013;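 active = activation above the mean of all tested compounds plus 3 SD, cut at about 5.5% in these data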
SMARCA2 activ = SMARCA2 (BRM) function activators, primary screen, cell-based, luminescence, high throughput. activation, % at 9.1 µM. AID 652017, 2013. MG213 cells, MMTV-luciferase reporter, dexamethasone, overnight. 370,000 compounds, 1% hits; in the data active = activation above about 7.8%
DAX1 conf = DAX1 (NR0B1) inhibitors relieving SF-1 repression, confirmation, cell-based, luminescence, HEK293T, full-length DAX-1, SF-1 activated StAR promoter; shares compounds with DAX1 inh-2; HEK293T StAR-promoter luciferase reporter, SF-1/DAX-1 repression; inhibition, % at 6.8 µM; 2,400 compounds, 87% hits;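 active = inhibition above the average of every tested compound plus 3 SD, cut at about 3.8% in these data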
SF1 AF2mut Luc = StAR reporter signal changes without DAX1, counter-screen for DAX1 inhibitor project, cell-based, luminescence, AF-2 mutant SF-1, transactivation; inhibition, % at 6.8 µM; HEK293 StAR-luciferase, SF-1 AF2 mutant; 2,400 compounds, 78% hits; shares compounds with DAX1 inh-2;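 active = inhibition above the mean of all tested compounds plus 3 SD, cut at about 3% in these data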
Each line names hits and unclear results; the compound was inactive in the other large screens (follow-up assays come after a bar, where shown). An excerpt weighted towards active compounds, which were near 4.8% of everything screened.

COc1ccccc1C/C(N)=N/OC(=O)COc1cccc(C)c1C	none
Cc1ccc(S(=O)(=O)N(C)C)cc1NC(=O)COC(=O)/C=C/c1ccc2ccccc2n1	DAX1 inh-2 5.0 | DAX1 conf inactive | SF1 AF2mut Luc inactive
S=C(NCCc1ccc(Cl)cc1)NC1CCCCC1	DAX1 inh-2 5.0 | DAX1 conf inactive | SF1 AF2mut Luc 3.0
CCN1C(=O)/C(=C/C=C2/SCCN2C)SC1=S	DAX1 inh-2 4.7, hcDAF12 agonist 5.8 | DAX1 conf 10.5 | SF1 AF2mut Luc 5.6
COc1ccc2nc(N3CCN(C(=O)C4COc5ccccc5O4)CC3)sc2c1 (configuration not stated)	DAX1 inh-2 7.1 | DAX1 conf 10.9 | SF1 AF2mut Luc 5.5
Cn1cccc1C(=O)OCC(=O)Nc1ccc2c(c1)OCCO2	hgDAF-12 ag 11, DAX1 inh-2 7.1 | DAX1 conf 12 | SF1 AF2mut Luc 7.0
O=C(NC1CC1)c1ccccc1NC(=O)c1ccccc1OC(F)F	none
Cc1ccc(C(=O)NCCC(=O)N2CCOCC2)cc1	DAX1 inh-2 10.1 | DAX1 conf 6.3 | SF1 AF2mut Luc 3.3
CCOc1ccccc1N1CC(C(=O)NCCC2=CCCCC2)CC1=O (configuration not stated)	DAX1 inh-2 5.2 | DAX1 conf 4.1 | SF1 AF2mut Luc 3.3
O=C(Nc1ccc2oc(-c3ccccc3Cl)nc2c1)c1ncn[nH]1	DAX1 inh-2 6.7, hcDAF12 agonist 5.8 | DAX1 conf 14 | SF1 AF2mut Luc 7.9
CS(=O)(=O)c1cccc(C(=O)Nc2ccc(-c3nc4ccccc4[nH]3)cc2)c1	DAX1 inh-2 7.2 | DAX1 conf 6.7 | SF1 AF2mut Luc inactive
CC(=O)N(c1ccc(Cl)cc1)c1cn(C(C)=O)c2ccccc12	none
COc1ccccc1NC(=O)Nc1ccc2c(c1)CCC2	DAX1 inh-2 8.1 | DAX1 conf 6.3 | SF1 AF2mut Luc 4.9
CC(C)CNc1nnnc2c1sc1nc(N3CCOCC3)c3c(c12)CCCC3	none
CCOC(=O)N1CCN(C(=O)c2cc3c(s2)-c2c(C)cccc2OC3)CC1	none
Cc1ccc(OCC(=O)Nc2ccc3c(c2)OCO3)c(C)c1	hgDAF-12 ag 13.0, DAX1 inh-2 6.5 | DAX1 conf 7.2 | SF1 AF2mut Luc 5.7
CCOC(=O)c1sc(NC(=O)c2ccccc2OCC)nc1C	none
COc1ccc(S(=O)(=O)Nc2cc(C)on2)cc1OC	none
Cc1ccccc1NC(=O)Nc1ccc2c(c1)CCC2	DAX1 inh-2 5.0 | DAX1 conf 11 | SF1 AF2mut Luc 5.5
Cc1ccc(C(=O)OCC(=O)c2ccc[nH]2)s1	none
COc1ccc(CNC(=O)CCCn2nc(C)c3c(C)n(-c4ccc(C)cc4)nc3c2=O)cc1OC	none
N#Cc1ccc(/C=C2\CC3(OC(=O)c4ccc(Cl)cc4)CCCN2C3)cc1 (configuration not stated)	none (no result: DAX1 inh-1)
Cc1cscc1-c1ccc(C(=O)Nc2c(C)cccc2C)o1	DAX1 inh-2 4.5 (no result: DAX1 inh-1) | DAX1 conf inactive | SF1 AF2mut Luc inactive
O=C(CN1CCCCC1)N/N=C/c1ccc(Cl)cc1	none
O=C(c1cc(COc2c(F)cccc2F)on1)N1CCCCCC1	DAX1 inh-2 4.8, SMARCA2 activ 7.9 | DAX1 conf 4.6 | SF1 AF2mut Luc 3.0
O=C(Nc1ccccc1)c1ccncc1	none
O=C1NC(=Nc2ccccc2)S/C1=C\c1cccnc1	none
COc1cc(SC)ccc1C(=O)Nc1ccc(S(=O)(=O)N2CCCC2)cc1	none
Cc1ccc(F)cc1NC(=O)CCC(=O)c1cccs1	none
CCc1nnc(NC(=O)c2cc(C)oc2C)s1	DAX1 inh-2 9.5 | DAX1 conf 7.9 | SF1 AF2mut Luc 5.6
Cc1[nH]n(-c2cccc(Cl)c2)c(=O)c1C=NCc1ccco1	hgDAF-12 ag 11.6, DAX1 inh-1 5.7, DAX1 inh-2 5.8 | DAX1 conf 8.3 | SF1 AF2mut Luc 5.1
COC(=O)c1ccc(C(=O)Nc2ccc(F)cc2)cc1	none
CCOc1ccc(NS(=O)(=O)c2ccc(C(=O)NCC(c3ccc(OC)cc3)N3CCCC3)cc2)cc1 (configuration not stated)	DAX1 inh-2 7.5 | DAX1 conf 7.0 | SF1 AF2mut Luc 4.9
C/C(Cc1ccccc1)=N\NC(=O)c1ccc(F)cc1	none
Cc1cccc(C#Cc2ccccc2)n1	hgDAF-12 ag 11, DAX1 inh-2 4.9 | DAX1 conf 7.3 | SF1 AF2mut Luc 4.9
O=C(O)/C=C/c1cnn(-c2ccccc2)c1	DAX1 inh-2 5.0 | DAX1 conf 7.3 | SF1 AF2mut Luc 3.5
Cc1cc(NC(=O)c2cccc(COc3ccc(Br)cc3)c2)no1	hgDAF-12 ag 11.5, DAX1 inh-2 4.5 | DAX1 conf 4.0 | SF1 AF2mut Luc 4.6
O=C(Cc1ccccc1F)Nc1ccc(S(=O)(=O)N2CCCC2)cc1	none
O=C(NNC(=S)Nc1ccccc1)NNC(=S)Nc1ccccc1	none
Cc1cccc(C)c1NC(=O)c1nc(S(=O)(=O)Cc2ccccc2)ncc1Cl	none
CC(=O)c1c(C)[nH]c(C(=O)Nc2ccc(C)c(S(=O)(=O)N(C)C)c2)c1C	ssDAF12 agonist 1.0, hgDAF-12 ag 10.5, DAX1 inh-2 13.1 | DAX1 conf 14.7 | SF1 AF2mut Luc 6.7
O=C(CSc1nc2[nH]c(=O)cc(O)c2s1)Nc1ccc(Br)cc1	DAX1 inh-2 8.7 | DAX1 conf inactive | SF1 AF2mut Luc inactive
COc1ccc2sc(NC(=O)c3ccco3)nc2c1	DAX1 inh-2 6.2 | DAX1 conf 10.1 | SF1 AF2mut Luc inactive
COc1cc(C(=O)NCCC(=O)NC(C)C)cc(OC)c1OC	DAX1 inh-2 5.3 | DAX1 conf inactive | SF1 AF2mut Luc inactive
N/C(=N\OC(=O)c1ccc(F)cc1)c1cccc([N+](=O)[O-])c1	none
